The panel holds about 83,000 compounds, 20% with a hit somewhere; the sample as a whole holds those more often.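 Growth was measured after 48 h exposure to one concentration of compound in 96-well plates. Values under 10 count as active.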 Values without a mark were called inactive. Active and inactive are the calls of the source.
How the values were obtained:
Assay in all cases: NCI-60 one-dose screen, 48 h (100 = growth as untreated, 0 = no growth, -100 = all killed)
HCT-15 colon = conditions: 10 µM
HT29 colon = conditions: 10 µM
SNB-75 CNS = conditions: 10 µM
SNB-19 CNS = conditions: 10 µM
PC-3 prostate = conditions: 10 µM
SK-MEL-5 melanoma = conditions: 10 µM
UACC-62 melanoma = conditions: 10 µM unless noted
LOX IMVI melanoma = conditions: 10 µM
SK-MEL-28 melanoma = conditions: 10 µM
U251 CNS = conditions: 10 µM

SMILES | growth (HCT-15 colon) [%] | growth (HT29 colon) [%] | growth (SNB-75 CNS) [%] | growth (SNB-19 CNS) [%] | growth (PC-3 prostate) [%] | growth (SK-MEL-5 melanoma) [%] | growth (UACC-62 melanoma) [%] | growth (LOX IMVI melanoma) | growth (SK-MEL-28 melanoma) [%] | growth (U251 CNS) [%]
O=c1cc(-c2ccccc2)[nH]c(=S)[nH]1 | 107 | 101 | 96.9 | 104 | 91 | 104 | 106 | 98.3% | 103 | 
O=C(O)CCC(NC(=O)OCc1ccccc1)C(=O)O (stereo not given) | 110 | 105 | 99.5 | 98.1 | 97 | 101 | 90.5 | 98.9% | 109 | 
N#CC(=Nc1cccc(F)c1)C1=C(O)c2ccccc2C1=O | 76 | 105 | 54.3 | 90.4 | 83 | 90.7 | 82.8 | 91.1% |  | 
CC1(C)OC(=O)C(c2ccsc2)C(=O)O1 | 109 | 100 | 92.5 | 108 | 85 | 101 | 105 | 88.8% | 115 | 
CC(=O)Nc1cccc(Cl)c1C | 106 | 97.1 | 87.1 | 107 |  | 102 |  | 96.8% | 107 | 88.9
COc1ccc(OC)c(/C=C2\CCc3ccccc3C2=O)c1 | 24.3 | 12.8 | 17.4 | 38.6 | 47.6 | 52.9 | 43.5 | 35.6% | 64.9 | 
O=S(=O)(O)c1cc(O)c2c(N=Cc3ccccc3O)c(S(=O)(=O)O)ccc2c1 | 99.9 | 103 | 93.4 | 108 | 95.5 | 103 | 113 |  | 114 | 
O=C1OC(c2ccc(F)cc2)CC1CN1CCOCC1 (stereo not given) | 110 | 90.3 | 89.1 | 98.1 | 88.9 | 104 | 110 | 89.2% | 109 | 
CC(=O)C1CCCCC1 | 95 | 104 | 87.1 | 100 | 96.8 | 99.9 | 103 | 99.9% | 102 | 
O=S(=O)(Cc1ccccc1)c1ccccc1 | 102 | 107 | 88.5 | 107 | 102 | 104 | 111 | 107% | 98.5 | 
OCc1cccc2ccccc12 | 101 | 114 | 86.3 | 113 |  | 118 | 112 | 102% | 111 | 108
CC(=O)OCCO | 107 | 120 | 84.7 | 110 | 104 | 102 | 108 | 107% | 100 | 
O=C(Cc1ccc(OCc2ccccc2)cc1)NCc1ccc2c(c1)OCO2 | 48.9 | 27.4 | 91.8 | 85.7 | 64.6 | 95.8 | 61.8 | 50% | 74.7 | 
COc1cc(/C=C/C(=O)c2ccccc2)cc(OC)c1OC | 31.4 | 19.1 | 71.2 | 83.8 | 58 | 76.1 | 54.9 | 2.98% (active) | 82.3 | 
COC(=O)Nc1cccc(Cl)c1OC | 96.4 | 111 | 99 | 112 | 103 | 100 | 111 |  | 114 | 
C/C(=C\c1ccc([N+](=O)[O-])cc1)C(=O)O | 103 | 107 | 88.5 | 97.7 | 84.2 | 97.8 | 99.6 | 98.6% | 111 | 
COCCCNC(=O)c1nnn2c1nc(N)c1cc(Cl)ccc12 | 85.6 | 73.4 | 70.6 | 102 | 80.6 | 98.4 | 80 | 88.3% | 87 | 

SMILES | growth (HCT-15 colon) [%] | growth (HT29 colon) [%] | growth (SNB-75 CNS) [%] | growth (SNB-19 CNS) [%] | growth (PC-3 prostate) [%] | growth (SK-MEL-5 melanoma) [%] | growth (UACC-62 melanoma) [%] | growth (LOX IMVI melanoma) | growth (SK-MEL-28 melanoma) [%] | growth (U251 CNS) [%]
CC(CN1CCCCC1)NC(=O)c1scnc1-c1ccccc1 (stereo not given) | 103 | 94.2 | 86.1 | 107 | 92.9 | 101 | 107 | 95.2% | 107 | 
Cc1cc(=O)n(-c2ccc(F)cc2)[nH]1 | 89.6 | 105 | 88.5 | 103 | 90 | 97.5 | 101 |  | 119 | 
CN(C)c1ccc2oc(=O)c3ccccc3c2c1 | 101 | 86.7 | 57.1 | 81.3 |  | 94.9 | 68.8 | 88.8% | 113 | 94.3
O=C(NCCNC(=O)c1ccc(Cl)cc1Cl)c1ccc(Cl)cc1Cl | 106 | 118 | 102 | 110 | 84.5 | 98.5 | 91.1 | 94.9% | 104 | 
C/C(=N\NC(=O)c1ccccc1N)c1ccccc1O | 26.5 | 37 | 83 | 56.6 | 50.3 | 60.5 | 32 | 36.7% | 60.9 | 
COc1ccccc1N1CCN(C(=S)Nc2ccccc2)CC1 | 103 | 96.7 | 84 | 99.6 | 89.9 | 97.9 | 98.2 | 90.4% | 105 | 
COC(=O)CCCCC1=CCC2C(=O)C=C(O)C2C1 (stereo not given) | 96.3 | 104 | 85.5 | 104 | 92.5 | 102 | 103 | 97.5% | 100 | 
N#Cc1ccc(OC(=O)Nc2ccc(Cl)c(Cl)c2)cc1 | 53.6 | 63.4 | 93.2 | 87 | 36.2 | 81.5 | 65.7 |  | 94.1 | 
Cc1c(O)cnc2nn(-c3ccccc3)c(=N)n12 | 100 | 96.3 | 76.4 | 98.5 | 119 | 101 | 106 | 102% | 112 | 
COc1cccc(COC(=O)Nc2ccccc2)c1OC | 85.4 | 105 | 84.1 | 101 | 83.9 | 98.2 | 94.4 | 103% | 102 | 
C=CCCCCCCCCCOC(C)=O | 114 | 103 | 101 | 98.3 | 95.2 | 101 | 95.7 | 99.2% | 112 | 
O=C(Nc1ccccc1)OCCc1ccccc1 | 96.9 | 95 | 80.3 | 101 | 91 | 99.3 | 104 | 107% | 100 | 
Cc1cc(C)cc(NCCC#N)c1 | 106 | 105 | 94.6 | 96.5 |  | 107 | 105 | 105% | 108 | 105
S=C1NCc2cncnc2N1 | 95.4 | 104 | 86.6 | 109 | 96.1 | 103 | 108 | 104% | 107 | 
CC(=O)Nc1ccc(NC(C)=O)c2c1C(=O)c1ccccc1C2=O | 86.1 | 99.7 | 85.9 | 111 | 81.9 | 96.8 | 73.3 | 86% | 115 | 
O=C(OCC(O)C1OC(c2ccccc2)OC(COC(=O)c2ccccc2)C1O)c1ccccc1 (stereo not given) | 96.6 | 103 | 77.4 | 94.2 | 83.5 | 97.1 | 108 | 108% | 104 | 
N/N=C(/Cc1ccccc1)NNC(N)=S | 97.5 | 95.7 | 87.7 | 105 | 88.3 | 97.3 | 101 | 94.5% | 114 | 

From PubChem BioAssay (NCI)
